TDP1 cell CPT – DT40-hTDP1 cell growth loss with CPT. chicken DT40 Tdp1-/-;hTDP1 cells + 20 nM CPT, ATP luminescence, 48 h. Potency, µM (titrated, usually from 46.2 µM), without a hit: at the highest dose activity change, negative = growth inhibition, most hits filed as inhibitors. 420,000 compounds, 12% hits; also: potency is read from the fitted curve at half-maximal effect; % is scaled to controls: 0 for no effect and ±100 for the full control effect; nearly all actives have a fitted effect of over 55% in size
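Chicken DT40 Tdp1-/- cells stably complemented with human TDP1 were seeded at 400 cells/well in medium containing 20 nM camptothecin, exposed to pin-transferred compounds, and grown at 37 °C for at least 48 hr. Viability was read as ATP luminescence.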
DT40 TDP1 no CPT – qHTS for Inhibitors of human tyrosyl-DNA phosphodiesterase 1 (TDP1): qHTS in cells in absence of CPT. DT40 Tdp1-/- hTDP1 cells, no CPT, ATP luminescence, 48 h. Potency, µM (highest dose often 46.2 µM), without a hit: at the highest dose activity change, negative = growth inhibition, actives largely listed as inhibitors. 420,000 compounds, 15% hits. AID 686978, 2013; also: potency is read from the fitted curve at half-maximal effect; % is scaled to controls: 0 for no effect and ±100 for the full control effect; nearly all actives have a fitted effect of over 55% in size
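Luminescent ATP content (CellTiter-Glo) served as the growth readout. Knockout chicken DT40 cells expressing human TDP1 were exposed to compounds without camptothecin for a minimum 48 hr at 37 °C.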
HepG2 tox – HepG2 cytotoxicity, counter-screen for TGF-b inhibitors; HepG2 CAGA-GFP viability, ATP luminescence, 18 h; Potency, µM (series often up to 46.1 µM), for the others: top-dose activity change, negative = cytotoxicity, usual class: cytotoxic; 410,000 compounds, 0.76% hits; also: potency is read from the fitted curve at half-maximal effect
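CellTiter-Glo luminescence gave cytotoxicity after 18 hours at 37 degrees C. The cells were HepG2 CAGA-GFP in 1% FBS DMEM, stimulated with 500 pg/mL TGF-beta after compound addition. %Activity was normalised to no-cell wells (complete cell-killing) and DMSO (no toxicity), and curves were fitted and classified.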
TDP1 inh – TDP1 (human) enzyme inhibition. Q9NUW8. recombinant TDP1, AlphaScreen DNA substrate cleavage. AID 485290. Potency, µM (series often up to 130 µM), for the others: at the highest dose activity change, negative = inhibition, usual class: inhibitors. 350,000 compounds, 0.28% hits; also: potency is read from the fitted curve at half-maximal effect; % is scaled to controls: 0 for no effect and ±100 for the full control effect; nearly all actives have a fitted effect of over 40% in size
Target sequence (Q9NUW8 whole entry, looked up): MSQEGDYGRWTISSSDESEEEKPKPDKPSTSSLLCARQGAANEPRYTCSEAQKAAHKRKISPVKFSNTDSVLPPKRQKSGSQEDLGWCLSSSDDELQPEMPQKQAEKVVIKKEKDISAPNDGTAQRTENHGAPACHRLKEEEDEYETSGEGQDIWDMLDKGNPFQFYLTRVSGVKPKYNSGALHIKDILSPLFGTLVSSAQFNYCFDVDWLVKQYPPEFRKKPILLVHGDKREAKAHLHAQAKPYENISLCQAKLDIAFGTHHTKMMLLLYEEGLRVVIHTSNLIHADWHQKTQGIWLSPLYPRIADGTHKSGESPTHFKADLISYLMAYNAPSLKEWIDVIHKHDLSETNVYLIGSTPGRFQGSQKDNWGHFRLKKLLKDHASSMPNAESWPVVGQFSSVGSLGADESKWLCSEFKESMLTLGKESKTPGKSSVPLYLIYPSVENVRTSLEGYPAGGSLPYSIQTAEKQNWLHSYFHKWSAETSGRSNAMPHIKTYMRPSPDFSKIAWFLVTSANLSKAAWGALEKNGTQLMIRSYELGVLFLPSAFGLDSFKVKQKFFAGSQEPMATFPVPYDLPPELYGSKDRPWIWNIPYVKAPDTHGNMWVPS
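Recombinant E. coli-expressed Tdp1 (1 nM) preincubated with compound 15 min at RT, then 5'-biotin/3'-phosphotyrosine-FITC DNA substrate (15 nM) added for 5 min. AlphaScreen beads (10 ug/ml) added, 10 min RT; tyrosine-FITC cleavage read as signal loss.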
IL1B secr inh – inhibitors of inflammasome signaling (IL-1 beta secretion); 360,000 compounds, 4.7% hits; THP-1 LPS/ATP IL-1B secretion, AlphaLISA, 16 h; hits give low values; activity change, % at 57.5 µM; in the data active = activity change below about -50%; inconclusive = mostly about -30% to -49%; also: % is scaled to controls: 0 for no effect and ±100 for the full control effect
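THP-1 cells pretreated 1 hr with compounds (up to 57.5 uM final), then stimulated with LPS (250 ng/mL final) plus ATP (1.25 mM final); secreted IL-1B measured by AlphaLISA after 16 hr, decreased signal indicating inhibition.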
TGFb inhibitor – inhibitors of TGF-b signaling; HepG2 CAGA-GFP TGF-b/SMAD3 reporter, GFP fluorescence, 18 h; TGF-beta stimulated, 500 pg/mL final; Potency, µM (highest dose often 46.1 µM), inactives show top-dose activity, negative = inhibition, actives largely listed as inhibitors; 410,000 compounds, 1.2% hits; also: potency is read from the fitted curve at half-maximal effect; % is scaled to controls: 0 for no effect and ±100 for the full control effect; nearly all actives have a fitted effect of over 65% in size
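GFP signal (ex488/em500-530) from TGF-beta-stimulated HEPG2 CAGA-GFP cells, 500 pg/mL final, 18 h at 37 degrees C in DMEM plus 1% FBS, normalized to unstimulated and DMSO-stimulated controls.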
* hit, by the source's call; u = inconclusive; x = no result shown; [ ] = another dose, or the depositor's remark. The list is not random: actives were taken first. Their share in the collection is about 19%. Unless noted, calls follow the shape of the dose curve; as a rule, active = well fitted curve in the direction sought with a large enough effect; inconclusive = small, poorly fitted or top-dose-only effect, or another doubt; inactive = no such curve, though single readings can be large; an effect the other way counts as inactive or inconclusive.

SMILES	TDP1 cell CPT	DT40 TDP1 no CPT	HepG2 tox	TDP1 inh	IL1B secr inh	TGFb inhibitor
Cc1ccc(NC(=O)c2cc(S(=O)(=O)NCCc3ccccc3)ccc2F)cc1Cl	u	u	-57.1%	-4.2%	-88.0*	-1.1%
COc1ccc(N2CCN(C(=O)c3ccc(Br)cc3)CC2)c([N+](=O)[O-])c1	u	18.4µM*	1.9%	3.7%	-18.4	0.0%
Cc1ccccc1OCC(=O)Nc1cccc(S(=O)(=O)NC2=NCCCCC2)c1	u	u	-13.9%	x	-8.1	-9.9%
COc1ccc2[nH]cc(/C=C/c3cc[n+](C)cc3)c2c1	u	5.17µM*	-31.2%	x	19.6	15.5%
O=C1CN(C(=O)c2ccco2)C(c2ccccc2)c2cc(Cl)ccc2N1 (centres undefined)	16.4µM*	16.4µM*	-10.9%	7.7%	11.1	u
NC(=O)c1cc(S(=O)(=O)NCC2CCC(C(=O)Nc3ccc(Cl)cc3)CC2)cs1 (centres undefined)	u	u	-7.3%	2.6%	x	-9.1%
COc1cccc(Nc2nc(C(N)COCc3ccccc3)cs2)n1 (centres undefined)	u	u	11.2µM*	x	x	u
COCC(=O)Nc1cc([N+](=O)[O-])ccc1C	23.1µM*	u	-25.4%	1.0%	-5.3	15.5%
COC(=O)C1=C(C)N(c2ccccc2)/C(=C/c2cccs2)C1=O	-28.0%	u	-18.2%	-0.9%	-2.1	-24.7%
CCC(C)Sc1ccc([C@H]2N[C@@](C)(C(=O)OC)[C@H]3C(=O)N(C)C(=O)[C@@H]23)cc1OC (some centres undefined)	-35.1%	u	-8.2%	x	17.2	3.9%
C=CCNc1nc2cc(-c3cccc(Cl)c3)sc2c(=O)n1C	13µM*	16.4µM*	-9.1%	x	79.1	17.0%
CCOC1=C(C#N)CC2(CC1)c1ccccc1-c1ccccc12	u	23.1µM*	0.9%	x	-29.7	9.8%
CC(C)OC(=O)c1c(NC(=O)C2c3ccccc3Oc3ccccc32)sc2c1CCCC2	u	u	5.3%	3.2%	x	-0.1%
CCC(C)c1ccc(NC(=S)NCCn2cc(Cl)cn2)cc1 (centres undefined)	u	20.6µM*	-33.1%	5.4%	u	-23.2%
O=C(C[C@H]1C[C@@H]2c3cc(NC(=O)Nc4ccccc4F)ccc3O[C@@H]2[C@H](CO)O1)NCc1ccccn1	u	16.4µM*	-8.7%	x	-1.4	-0.9%
Cc1ccc(-n2cnc3cc(C(=O)NC4CCCCCC4)ccc32)cc1Cl	u	u	-9.9%	10.4%	x	8.7%
CC(C)c1cccc(C(C)C)c1NC(=O)CN1CCCC1	5.9%	0.8%	5.7%	x	14.6	0.9%
CCOC(=O)Cc1c(C)nc2c(C#N)c[nH]n2c1=O	-0.3%	1.4%	11.2%	5.3%	6.3	-0.7%
CCOC(=O)c1cnc2ccc(C(=O)OC)cc2c1Nc1ccc(N2CCOCC2)cc1	10.3µM*	11.6µM*	-32.7%	x	x	8.1%
Cc1ccc(OCC(=O)N(c2ccc(C)cc2)S(=O)(=O)c2ccc(Cl)cc2)cc1	u	u	8.1%	-1.3%[12.3 µM]	x	-8.1%
Cc1ccc(C2=NCCn3c2c2ccc([N+](=O)[O-])cc2[n+]3[O-])cc1	4.11µM*	10.3µM*	-34.9%	6.9%	7.8	u
COc1ccc(-c2nnc(SCC(=O)Nc3c(C)cccc3C)nc2-c2ccc(OC)cc2)cc1	u	1.84µM*	-32.0%	x	x	4.9%
Cc1ccc(C(CC(=O)Nc2cc(C)cc(C)c2)N2Cc3ccccc3C2=O)cc1 (centres undefined)	14.6µM*	23.1µM*	-38.1%	5.6%	x	u
Cc1nn(CC(O)c2ccccc2)c(C)c1Br (centres undefined)	6.5%	0.9%	0.6%	-0.5%	23.8	0.0%
CC(NC(=O)CN1CCOCC1)c1ccc(F)cc1 (centres undefined)	-17.7%	7.9%	1.0%	x	-7.7	-0.9%
SMILES	TDP1 cell CPT	DT40 TDP1 no CPT	HepG2 tox	TDP1 inh	IL1B secr inh	TGFb inhibitor
CC1CCC/C(=N\NC(=S)NCc2ccccc2)C1 (centres undefined)	-11.9%	-10.2%	-0.8%	10.1%	-0.6	3.0%
CC(=O)c1c(C)[nH]c(C(=O)CSc2nnc(C3CCCCC3)n2N)c1C	18.4µM*	13µM*	-11.2%	9.3%	14.9	-4.0%
CC1(C(=O)Nc2ccc3[nH]ncc3c2)CCN1C(=O)C/C=C/c1ccccc1 (centres undefined)	u	18.4µM*	3.4%	x	-24.5	-18.7%
COc1ccc(N2CC(NC(=O)COc3ccccc3C)CC2=O)cc1OC (centres undefined)	-5.0%	u	-14.7%	5.2%	x	1.7%
COc1ccc2[nH]c(C(=O)N3CCCN(Cc4ccc(F)cc4)CC3)cc2c1	u	u	-20.4%	6.8%	-78.3*	0.0%
COc1ccc(NC(=O)c2cnc(Nc3ccc(C)c(Cl)c3)c3ccccc23)c(OC)c1	-17.4%	-34.0%	-12.8%	0.0%	x	u
CCOC(=O)c1c(-c2ccccc2)csc1NC(=O)c1cc(-c2ccc(C)c(F)c2)on1	4.1%	-4.1%	-0.9%	2.9%	x	19.8%
CC(=O)N1CCN(C(=O)c2ccc3c(c2)OCCO3)CC1	8.5%	10.4%	7.7%	5.2%[56.1 µM]	-6.5	-0.1%
CN(C)CCCN1C(=O)c2cccc3cccc(c23)C1=O	u	u	0.6%	0.6%	-89.3*	-29.0%
Cc1ccc(/C=C2\SC(N3CCCC3)=NC2=O)cc1	x	x	x	2.4%	x	x
CCCCNC(=O)c1nc(C2CCN(S(=O)(=O)c3ccc(Cl)cc3)CC2)oc1-c1ccccc1	7.31µM*	7.31µM*	x	x	0.0	x
C=CCc1cccc(C2Nc3ccccc3C(=O)N2O)c1O (centres undefined)	-20.9%	-27.2%	-17.7%	9.3%	-5.6	0.0%
O=C(O)c1ccc2c(c1)CC(c1ccccc1)OC2=O (centres undefined)	7.0%	-8.5%	8.9%	-6.1%	29.5	0.0%

Source: PubChem (National Center for Advancing Translational Sciences (NCATS))
